PMC4336329 (PLoS ONE, 2015)
Screen size: about 310,000 compounds; about 14,000 (4.5%) showed an effect of 50% or more. The effect is printed as a negative number. The full list was thinned out, with strong results kept by preference.

What follows are molecules tested against human ether-à-go-go-related gene (hERG) potassium channel (human, UniProt Q12809) (assay: primary screen, population patch clamp on CHO cells stably expressing hERG; higher = less effect of the substance).
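Further: peak tail current of the secondary pulse compared with the same well before compound.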

human ether-à-go-go-related gene (hERG) potassium channel, sequence (Q12809 whole entry, looked up): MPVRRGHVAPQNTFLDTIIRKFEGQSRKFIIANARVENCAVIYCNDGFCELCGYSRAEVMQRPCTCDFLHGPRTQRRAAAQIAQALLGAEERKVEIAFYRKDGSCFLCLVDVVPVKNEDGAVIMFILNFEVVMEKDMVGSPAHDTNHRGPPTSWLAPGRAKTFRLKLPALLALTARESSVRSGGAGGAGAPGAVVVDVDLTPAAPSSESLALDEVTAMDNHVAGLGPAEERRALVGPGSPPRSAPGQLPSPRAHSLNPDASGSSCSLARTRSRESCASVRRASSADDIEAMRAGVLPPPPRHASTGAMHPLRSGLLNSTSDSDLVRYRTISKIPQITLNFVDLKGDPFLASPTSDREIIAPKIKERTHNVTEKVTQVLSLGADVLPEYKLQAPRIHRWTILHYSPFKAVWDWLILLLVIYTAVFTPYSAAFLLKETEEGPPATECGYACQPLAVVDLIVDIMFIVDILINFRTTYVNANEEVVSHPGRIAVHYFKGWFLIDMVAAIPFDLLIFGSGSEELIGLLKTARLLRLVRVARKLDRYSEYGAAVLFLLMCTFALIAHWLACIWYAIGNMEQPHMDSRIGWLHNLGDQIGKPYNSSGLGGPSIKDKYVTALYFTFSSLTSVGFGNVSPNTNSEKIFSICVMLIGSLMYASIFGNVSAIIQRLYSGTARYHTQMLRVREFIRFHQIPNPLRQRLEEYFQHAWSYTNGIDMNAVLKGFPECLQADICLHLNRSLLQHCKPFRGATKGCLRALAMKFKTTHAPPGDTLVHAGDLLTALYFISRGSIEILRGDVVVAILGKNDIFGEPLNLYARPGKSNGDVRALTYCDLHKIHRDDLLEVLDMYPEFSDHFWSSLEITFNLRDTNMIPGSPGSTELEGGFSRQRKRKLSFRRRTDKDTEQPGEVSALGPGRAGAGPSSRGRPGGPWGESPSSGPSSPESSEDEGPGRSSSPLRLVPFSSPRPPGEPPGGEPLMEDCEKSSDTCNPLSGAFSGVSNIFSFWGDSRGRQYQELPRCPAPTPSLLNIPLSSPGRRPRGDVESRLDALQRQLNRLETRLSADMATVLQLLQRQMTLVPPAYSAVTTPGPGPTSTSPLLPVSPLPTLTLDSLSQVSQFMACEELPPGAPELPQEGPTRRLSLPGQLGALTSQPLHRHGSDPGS

Row | SMILES | hERG current change (%, negative = inhibition) at 10uM [%]
1 | COc1ccc(NS(=O)(=O)c2cccc(C(=O)NNC(=O)CNC(=O)c3ccc(C)cc3)c2)cc1 | -2.64
2 | COc1cc(NC2c3ccccc3C(=O)N2Cc2ccccc2Cl)cc(OC)c1OC (centres unmarked) | -0.846
3 | O=C(NP(=O)(N1CCOCC1)N1CCOCC1)C1=C(N2CCOCC2)/C(=C\c2ccccc2)CC1 | 18.1
4 | O=C(Nc1ccc(C(=O)N2CCCCC2)cc1)c1ccc([N+](=O)[O-])cc1 | -1.34
5 | O=C(Nc1ccc(F)c(Cl)c1)NC1CC1 | 13.7
6 | O=C(CN1CCC(n2nnc3cc(F)ccc32)CC1)N1CCc2ccccc2C1 | -58.1
7 | O=C(Nc1nc(-c2ccc(F)cc2)cs1)c1cnccn1 | -0.514
8 | COc1ccc(CNC(=O)C(C)N2CCN(c3ccc(C(C)=O)cc3)CC2)cc1 (centres unmarked) | -55.1
9 | Cc1cc(S(=O)(=O)NC(C)C)ccc1OCC(=O)N1CCN(Cc2ccc3c(c2)OCO3)CC1 | -27.6
10 | COCc1c(C(=O)OCC(=O)NCCc2ccc(S(N)(=O)=O)cc2)oc2ccccc12 | -0.489
11 | Cc1nn(-c2cccc(Cl)c2)c2nc(-c3ccco3)cc(C(=O)O)c12 | 19
12 | CCOC(=O)C1CCN(CCC(=O)Nc2ccccc2Cl)CC1.Cl | -19.3
13 | CN(Cc1ccccc1)C(=O)CCC1CCN(C(=O)CCC(F)(F)F)CC1 | -4.45
14 | COc1cccc(-c2nn(CCC#N)cc2C(=O)Nc2ccccc2Cl)c1 | 5.09
15 | CC1=CC(=O)c2c(O)ccc(O)c2C1=O | -42.6
16 | CN(C)CCCNCCCCNC(=O)/C=N/O | 0.266

Row | SMILES | hERG current change (%, negative = inhibition) at 10uM [%]
17 | OC(CNCC1(N2CCCCC2)CCCCC1)COc1ccc(Cl)cc1Cl (centres unmarked) | -73.7
18 | CCn1c(N2CCN(Cc3ccc([N+](=O)[O-])cc3)CC2)nc2ccccc21.Cl | -74.7
19 | Nc1cccc(C(=O)Nc2ccco2)c1 | -2.33
20 | Cc1cc(C(=O)CS(=O)(=O)c2ccc(Cl)cc2)cc(C)c1O | 16.6
21 | Cc1cc(Cl)ccc1OCC(=O)Nn1c(C)ccc1C | 3.73
22 | CCOC(=O)C1=C(COC(=O)c2cccs2)NC(=O)NC1C (centres unmarked) | 6.08
23 | Cc1cccc(-c2nnc(SCC(=O)Nc3nc4c(s3)CCCC4)n2C)c1 | -37.3
24 | O=C(C1CCN(S(=O)(=O)c2ccccc2)CC1)N1CCC1 | 12.3
25 | O=C(C1=C[C@@H](c2ccc(C(F)(F)F)cc2)C[C@@H](OCCCCO)O1)N1CCCCCCC1 | -51.3
26 | Nc1nc(CN2CCN(c3ccccn3)CC2)nc(Nc2ccc(F)cc2)n1 | -67.4
27 | Cc1cc(C)nc(-n2nc(C)cc2NC(=O)C(C)C)n1 | 16.9
28 | CC(=O)NN1C(=O)/C(=C2/Sc3ccc(Cl)cc3N2C)SC1=S | 10.6
29 | CN(C)S(=O)(=O)n1cc(/C=C(\NC(=O)c2ccccc2)C(=O)NCCCn2ccnc2)c2ccccc21 | 8.31
30 | CCCOc1ccc(OCCSc2ncccn2)cc1 | -2.55
31 | CC(C)N1CCc2c(sc(NC(=O)c3ccco3)c2C(N)=O)C1.Cl | -6.82
32 | COC(=O)c1ccc2c(C)c(C(C)(C)O)[nH]c2c1 | 10.3
